About 1,100 (52%) of roughly 2,100 compounds were called active. About 27% were inconclusive and are not listed. The set was probably picked from earlier hits. The list shows a part of the results. A number with no mark means an inactive call. The call rests on the fitted dose curve; in most records, active means well fitted inhibition curve with a large enough effect; inconclusive means small, poorly fitted or top-dose-only effect; inactive means no such curve, though single readings can be large or run the other way.
Molecular target: DNA dC->dU-editing enzyme APOBEC-3G (Homo sapiens) (UniProt Q9HC16)
Assay: qHTS for inhibitors of Vif-A3G interactions: Cherry picks counterscreen;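 further: hits raise yellow fluorescence by blocking Vif-driven A3G-eYFP degradation; nearly all actives have a fitted effect of over 70% in size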;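 on max response: max response given as percent of control signal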
Settings: HeLa A3G-eYFP + Vif (tagged APOBEC3G with the HIV-1 protein that degrades it), eYFP fluorescence, 24 h
Method in brief: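 Readout is eYFP fluorescence (488 nm excitation, 500-530 nm emission) measured on Acumen Explorer after 24 h compound exposure, several concentrations, at 37 deg C. Cells: HeLa stably co-expressing Vif and C-terminally eYFP-tagged A3G; MG132 positive control.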
Potency means the concentration at half of the fitted maximal effect.

Sequence of DNA dC->dU-editing enzyme APOBEC-3G (Homo sapiens) (Q9HC16 whole entry, looked up): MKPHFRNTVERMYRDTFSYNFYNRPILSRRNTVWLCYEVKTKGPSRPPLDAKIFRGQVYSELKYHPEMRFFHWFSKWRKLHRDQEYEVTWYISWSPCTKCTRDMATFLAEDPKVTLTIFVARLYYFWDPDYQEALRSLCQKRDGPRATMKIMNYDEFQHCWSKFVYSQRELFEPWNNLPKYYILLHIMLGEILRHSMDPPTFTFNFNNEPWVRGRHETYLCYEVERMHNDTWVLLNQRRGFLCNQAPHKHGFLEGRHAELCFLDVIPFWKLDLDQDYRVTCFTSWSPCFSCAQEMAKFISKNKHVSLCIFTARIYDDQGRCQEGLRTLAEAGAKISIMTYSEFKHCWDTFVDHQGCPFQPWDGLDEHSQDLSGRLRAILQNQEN

Row | SMILES | Potency | max response
1 | Cc1ccc(/C=N/NC(=O)CCCOc2ccc(Cl)cc2Cl)cc1 | 7.9 µM (active) | –
2 | O=C1c2ccccc2C(=O)c2cc(N3CCCCC3)ccc21 | 6.27 µM (active) | –
3 | N#C/C(=C\c1ccc(N2CCOCC2)o1)c1ccccc1 | 14 µM (active) | –
4 | O=C1CN(C(=O)c2cc(Br)c(Br)s2)c2ccccc2N1 | 12.5 µM (active) | –
5 | O=[N+]([O-])c1ccc(N=Nc2ccc(O)c3ccccc23)cc1 | 11.2 µM (active) | –
6 | CCN(CC(=O)NCc1ccc(F)cc1)C(=O)/C=C/c1ccc(OC)c(S(=O)(=O)NC(C)C)c1 | 3.53 µM (active) | –
7 | COc1ccc(-c2cnc3c(NC=O)cc(-c4ccoc4)cn23)cc1OC | 11.2 µM (active) | –
8 | O=C(O)c1ccccc1/C=N/Nc1ccc(S(=O)(=O)N2CCOCC2)cc1[N+](=O)[O-] | – | -0.239%
9 | Oc1ccc(C=NNC(=S)Nc2ccc(F)cc2)c(O)c1 | – | -25.9%
10 | CCOC(=O)/C(C#N)=C\C=C1C=CN(C)C=C1 | 2.31 µM (active) | –
11 | CC(C)CN(CC(C)C)c1ccc(/C=C/c2ccnc3ccccc23)cc1 | 16.4 µM (active) | –
12 | Cc1ccc(CNC(=O)C2CC(c3cc(C(F)(F)F)cc(C(F)(F)F)c3)=NO2)o1 (configuration not stated) | 8.86 µM (active) | –
13 | COc1cccc(/C=N/NC(=O)c2cc3c(OC)c(OC)ccc3[nH]2)c1OC | 7.9 µM (active) | –
14 | N#CC1=C(N)Oc2cc(N)ccc2C1c1ccccc1 (configuration not stated) | 15.8 µM (active) | –
15 | O=C1CCCN1c1ccc(S(=O)(=O)Nc2ccc3c(c2)OCCO3)cc1 | 5.59 µM (active) | –
16 | c1ccc(N=NC2=NN(c3ccccc3)CS2)cc1 | – | 20.9%
17 | Cc1ccccc1/C=C\c1nc2ccccc2c(=O)[nH]1 | 11.2 µM (active) | –
18 | Cc1ccc(C)c(NC(=O)Cn2cc(S(=O)(=O)Cc3cccc(Cl)c3)c3ccccc32)c1 | 18.4 µM (active) | –
19 | N#CC1=C(N)Oc2cc(N)ccc2C1c1cccc(F)c1 (configuration not stated) | 4.98 µM (active) | –

Row | SMILES | Potency | max response
20 | COc1ccc(-c2cnc3c(NC=O)cc(-c4ccccc4)cn23)cc1OC | 3.14 µM (active) | –
21 | N#Cc1c(C(F)(F)F)cc(-c2ccco2)nc1SCc1ccccn1 | 16.4 µM (active) | –
22 | CCc1ccc(CNC(=O)Cc2ccc(NC(=O)C3=C(C)OCCS3)cc2)cc1 | 0.886 µM (active) | –
23 | CCOC1=C/C(=C/c2c(N)n3nc(-c4ccccc4)sc3nc2=O)C=CC1=O | – | 19.6%
24 | CC(C)(C)OC(=O)NCc1ccc(NC(=O)c2nc[nH]c2C(=O)NCCCNC(=O)c2[nH]cnc2C(=O)Nc2ccc(CNC(=O)OC(C)(C)C)cc2)cc1 | – | 4.7%
25 | COc1cccc(C(=O)c2sc3nc(-c4ccccc4)cc(C(F)(F)F)c3c2N)c1 | 0.92 µM (active) | –
26 | COc1cc(C2C3=C(COC3=O)Oc3cc4c(cc32)OCO4)ccc1OC(C)=O (configuration not stated) | 1.77 µM (active) | –
27 | CC(C)n1c(O)c(N=Nc2ccc(Cl)nn2)c2ccccc21 | 18.4 µM (active) | –
28 | Cc1ccc(/C=C2/NC(=O)N(Cc3ccccc3F)C2=O)s1 | 8.2 µM (active) | –
29 | O=C(N/N=C/c1ccc(Cl)cc1)c1cc2c(s1)-c1ccccc1CC2 | 7.04 µM (active) | –
30 | O=[N+]([O-])c1ccccc1S(=O)(=O)Nc1ccc(-c2ccc(N3CCOCC3)nn2)cc1 | – | 0.357%
31 | C/C(CCC(C)C)=N\NC(=S)NCc1ccccc1 | – | -18.4%
32 | NC(=O)C1CCN(c2nc3ccccc3nc2NS(=O)(=O)c2ccc(Br)cc2)CC1 | – | -5.92%
33 | Cc1cc(C)c2nccc(/C=C/c3ccc(N(C)C)cc3)c2c1 | 11.6 µM (active) | –
34 | COc1cc(/C=C2\C(=N)N3N=CSC3=NC2=O)cc(Br)c1OC(=O)c1ccco1 | – | 43.8%
35 | COc1cccc(C2=CC(c3ccccc3)n3nnnc3N2)c1 (configuration not stated) | 8.86 µM (active) | –
36 | Cc1ccc2c(c1C)NC(=O)CC(c1ccccc1O)=N2 | – | -6.13%
37 | COc1ccc(-c2nc3cnccn3c2NC2CCCCC2)cc1-c1cccc(Cl)c1 | – | -10.6%
38 | CC(=O)N1CCc2c(sc(NC(=O)CSc3ccccc3)c2-c2nc3ccccc3s2)C1 | 29.1 µM (active) | –

Row | SMILES | Potency | max response
39 | CCNc1cc(N2CCN(C3CCCCC3)CC2)c2noc3c2c1C(=O)c1ccccc1-3 | 7.31 µM (active) | –
40 | Cc1ccc(-c2ccc(/C=N/NC(N)=S)o2)cc1 | – | -14.5%
41 | N#Cc1cc2ccccc2nc1SCc1ccccn1 | 23.1 µM (active) | –
42 | CCN1/C(=C/c2cc[n+](C)cc2)C=Cc2cc(C)ccc21 | 23.1 µM (active) | –
43 | O=C(N/N=C/c1c(O)n(-c2ccc(Cl)cn2)c(=O)c2ccccc12)c1ccncc1 | – | -19.7%
44 | CC(=O)Nc1cccc(-c2ccnc3c2CC(C)(C(=O)NCc2cccs2)O3)c1 (configuration not stated) | 3.14 µM (active) | –
45 | Cc1ccc(-n2c(=O)c3ccc(C(=O)NCc4ccccc4Cl)cc3n(CC(=O)Nc3cccc(Cl)c3)c2=O)cc1 | – | -24%
46 | Cc1c(N2C(=O)/C(=C/c3ccc(N(C)C)cc3)N(C)C2=S)c(=O)n(-c2ccccc2)n1C | 20.6 µM (active) | –
47 | N#Cc1c(C(F)(F)F)cc(-c2cccs2)nc1SCC(=O)Nc1cccc(Cl)c1 | – | -23.7%
48 | C=CCn1c(O)c(N=NC(=O)CNC(=O)c2ccco2)c2ccccc21 | 12.5 µM (active) | –
49 | Cc1ccc(C(=O)NC2c3ccccc3-c3ccccc32)cc1 | 1.98 µM (active) | –
50 | COc1ccccc1C(=O)N1CCN(c2cccc(Cl)c2)CC1 | 1.4 µM (active) | –
51 | COc1cc(S(=O)(=O)Nc2ccccc2N2CCCCC2)ccc1NC(C)=O | 2.23 µM (active) | –
52 | O=C(NCc1cccnc1)c1cccc(NS(=O)(=O)c2ccc(Br)cc2)c1 | 4.44 µM (active) | –
53 | CCOC(=O)c1sc2cc([N+](=O)[O-])cc(SCC(C)C)c2c1N | 2.31 µM (active) | –
54 | O=[N+]([O-])c1ccc(/C=N/Nc2ccc3ccccc3c2)o1 | 4.98 µM (active) | –
55 | C=CCNC(=S)N/N=C/c1ccc(C)cc1C | – | -13.8%
56 | O=[N+]([O-])c1ccc(-c2ccc(/C=N/Nc3nc(NCc4ccccc4)nc(N4CCOCC4)n3)o2)cc1 | 10.3 µM (active) | –
57 | O=C(Nc1ccc([N+](=O)[O-])cc1)C(Cc1ccccc1)N1C(=O)c2cccc3cccc(c23)C1=O (configuration not stated) | 8.86 µM (active) | –

— PubChem BioAssay AID651813 (National Center for Advancing Translational Sciences (NCATS), 2012)
